Compound activity from PubChem BioAssay.
ELG1 DNA repair – inhibitors of ELG1-dependent DNA repair in HEK293T cells; HEK293T ELG1-luciferase reporter, luminescence, 16 h; DNA damage induced by 5-fluorouridine; Potency, µM (highest dose often 46.1 µM), without a hit: at the highest dose activity change, negative = inhibition, actives largely listed as inhibitors; 2.3% of 330,000 active; AID 504467; also: % is scaled to controls: 0 for no effect and ±100 for the full control effect; nearly all actives have a fitted effect of over 55% in size
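HEK293T cells expressing luciferase-tagged ELG1 (2,000/well) received 5-Fluorouridine plus compound or DMSO for 16 hr at 37 °C. Luciferase was read by ONE-Glo luminescence after 30 min at room temperature.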
VP16 counter – inhibits Gal4-VP16 luciferase reporter, ROR gamma counter-screen. Drosophila S2 Gal4-VP16 UAS-luciferase, luminescence, 20 h. Potency, µM (highest dose often 53.6 µM), without a hit: at the top dose activity, negative = inhibition, most hits filed as inhibitors. 3.5% of 310,000 active. AID 2546;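 also: Gal4-VP16 expression switched on by copper sulfate through the metallothionein promoter; % is scaled to controls: 0 for no effect and ±100 for the full control effect; nearly all actives have a fitted effect of over 50% in size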
RORgamma inh – ROR gamma (mouse) transcription inhibition | 5.4% of 310,000 active | Drosophila S2 Gal4-RORgamma UAS-luciferase reporter, 20 h | Potency, µM (series often up to 53.6 µM), inactives show top-dose activity change, negative = inhibition, usual class: inhibitors | AID 2551; also: % is scaled to controls: 0 for no effect and ±100 for the full control effect; nearly all actives have a fitted effect of over 60% in size
Target sequence (P51450 whole entry, looked up, the tested form may be a part): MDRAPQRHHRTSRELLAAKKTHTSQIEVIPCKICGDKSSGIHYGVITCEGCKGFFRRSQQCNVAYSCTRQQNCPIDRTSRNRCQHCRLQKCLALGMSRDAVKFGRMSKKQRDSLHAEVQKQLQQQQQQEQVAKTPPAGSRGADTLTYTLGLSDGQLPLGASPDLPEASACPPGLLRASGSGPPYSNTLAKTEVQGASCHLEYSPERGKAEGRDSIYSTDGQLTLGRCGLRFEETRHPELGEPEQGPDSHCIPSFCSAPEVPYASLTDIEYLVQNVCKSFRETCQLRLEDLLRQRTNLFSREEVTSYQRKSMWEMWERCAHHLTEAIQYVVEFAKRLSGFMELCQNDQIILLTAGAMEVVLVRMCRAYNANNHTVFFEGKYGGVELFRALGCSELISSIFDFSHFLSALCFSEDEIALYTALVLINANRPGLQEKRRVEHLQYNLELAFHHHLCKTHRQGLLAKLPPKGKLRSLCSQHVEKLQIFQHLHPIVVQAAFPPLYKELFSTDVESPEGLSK
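Stable Schneider cell line, Gal4 DNA-binding domain fused to ROR gamma, UAS-luciferase. Cmpd 1 hr RT → CuSO4 700 uM final → 20 hr RT → luciferase reagent 10 min → luminescence.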
SW480 rereplic – induces DNA re-replication in SW480 colon adenocarcinoma cells | Potency, µM (top dose mostly 46.1 µM), for inactives: at the highest dose re-replication activation, hits mostly activators | AID 624297 | 1.8% of 340,000 active | SW480 DNA re-replication, Hoechst DNA content imaging, 48 h; also: % of control where 0% means no effect; nearly all actives have a fitted effect of over 55% in size
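First, 250 cells per well were seeded. Next, compound or vehicle (23 nL) was pinned in, plates sat 48 hr at 37 C. Finally Hoechst was added for 40 min before fluorescence scanning.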
MCF10A rerep – DNA re-replication induction in MCF 10a cells | MCF 10A DNA re-replication, Hoechst nuclear intensity, 48 h | Potency, µM (series often up to 46.1 µM), without a hit: at the highest dose activity, positive = re-replication, most hits filed as activators | 2.9% of 350,000 active | AID 624296; also: % of control where 0% means no effect; nearly all actives have a fitted effect of over 50% in size
Numbers without * were called inactive; i = inactive; ? = inconclusive; · = no result shown; [ ] = another dose, or the depositor's remark. A selection: hits, their analogues and other compounds. The true share with any hit is near 10%. Calls follow the shape of the dose curve; as a rule, active = well fitted curve in the direction sought with a large enough effect; inconclusive = small, poorly fitted or top-dose-only effect, or another doubt; inactive = no such curve, though single readings can be large; an effect the other way counts as inactive or inconclusive. Potency is read from the fitted curve at half-maximal effect.

SMILES	ELG1 DNA repair	VP16 counter	RORgamma inh	SW480 rereplic	MCF10A rerep
COc1ccc(-c2csc3[nH]c(=S)n(-c4ccccc4)c(=O)c23)cc1OC	12%	3.2µM*	2.5µM*	-3%	5%
COC(=O)c1c(-c2ccc(C)cc2)csc1NC(=S)NC(=O)c1cc(OC)cc(OC)c1	?	8.9µM*	2.8µM*	-4%	-8%
Cc1ccc2sc(N(CCCN(C)C)C(=O)c3ccc(Br)s3)nc2c1C	?	-17%	?	-63%	13µM*
Cc1nn(CCCC(=O)Nc2cc(Oc3ccc(F)cc3)cc([N+](=O)[O-])c2)c(C)c1[N+](=O)[O-]	?	10µM*	?	1%	0%
COc1ccc(C(NC(C)=O)c2ccc3cccnc3c2O)c(OC)c1 (centres undefined)	?	4.5µM*	?	2.9µM*	13%
CC(=NCCc1c(C)[nH]c2ccc(OCc3ccccc3)cc12)C1=C(O)CC(c2ccccc2)CC1=O (centres undefined)	?	-34%	-1%	2%	1%
Nc1cc(Nc2ccccc2)ccn1	-11%	·	·	-4%	7%
CCCCN=Cc1c(C)[nH]n(-c2ccccc2)c1=S	-3%	2.5µM*	0.63µM*	-5%	-3%
CCc1ccc(NC(=O)N2CCN(C(=O)C3CCCO3)CC2)cc1 (centres undefined)	2%	0%	39%	1%	-3%
O=C(/C=C/c1cccnc1)c1ccc(O)cc1	?	-88%	13µM*	21µM*	?
CCOC(=O)c1sc(NNC(=O)c2ccc(F)cc2)nc1C	?	7.1µM*	0.71µM*	?	8%
Cc1cccc2sc(NNC(=O)c3cc(-c4cccs4)nc4ccccc34)nc12	?	18µM*	0.25µM*	?	18µM*
O=C(CCCCCN1C(=O)c2ccccc2C1=O)Oc1ccc2c3c(c(=O)oc2c1)CCC3	?	-17%	-28%	0%	0%
Cc1ccc(NC(=O)N(CCCN2CCOCC2)Cc2cc3cc4c(cc3[nH]c2=O)OCO4)cc1	21%	-13%	15%	4%	24%
CCCCOc1ccc(C(=O)Oc2cccnc2)cc1	-1%	6%	8%	-10%	?
S=c1[nH]nc(-c2cccnc2)n1-c1ccc2c(c1)OCCO2	?	25%	?	-21%	-31%
FC(F)(F)c1cc(NC(=S)NC(c2ccccc2)c2ccccc2)cc(C(F)(F)F)c1	·	?	-20%	·	·
COc1ccc(C(=O)CN2C3=NCCCN3c3ccccc32)cc1OC	?	-15%	-6%	0.26µM*	-1%
Cc1ccc(S(=O)(=O)NNC(=O)C2Cc3c(ccc4ccccc34)O2)cc1 (centres undefined)	-6%	-23%	37%	-5%	7%
Cc1cc(C)c(C)c(S(=O)(=O)NNC(=O)c2cccc(S(=O)(=O)N3CCOCC3)c2)c1C	0%	-4%	24%	1%	2%
CC1S/C(=N/N=C/c2cccs2)NC1=O (centres undefined)	?	7.1µM*	2.2µM*	3%	2%
O=C(CCNS(=O)(=O)c1ccc2nsnc2c1)N1CCN(c2ccncc2)CC1	-12%	·	·	?	?
CCCc1c(C(=O)Nc2ccc(F)cc2F)cnn1-c1ccccc1	?	-6%	?	-2%	2%
COc1ccc(CCNC(=O)CN2C(=O)NC(c3ccccc3)(c3ccccc3)C2=O)cc1	26µM*	·	·	0%	-4%
COc1ccccc1NS(=O)(=O)c1ccc2oc(=S)[nH]c2c1	15%	-2%	-2%	-90%	7%
SMILES	ELG1 DNA repair	VP16 counter	RORgamma inh	SW480 rereplic	MCF10A rerep
O=C(NCCN1CCCCC1)Nc1ccc(Br)cc1	-2%	1%	-13%	13%	9%
CCOC(=O)/C=C/[C@H]1CC2(CCO1)SCCCS2	?	·	·	-1%	10%
Cc1noc(C)c1-c1ccc2ncnc(NCc3cccc(C(F)(F)F)c3)c2c1	·	13µM*	-16%	·	·
COc1ccccc1-c1nnc2sc(-c3ccc(N(C)C)cc3)nn12	7%	-17%	?	?	?
COc1cccc(/C=N/NC(=O)c2c(-c3ccccc3)noc2C)c1OC	·	·	·	-9%	11%
O=C(c1ccc2c(=O)n3c(nc2c1)CCC3)N1CCN(S(=O)(=O)c2ccccc2Br)CC1	·	·	·	1%	-2%
CCn1c(=O)c2ccccc2n(CC(=O)NC2CCCCC2)c1=O	6%	-3%	-7%	-64%	-5%
CCCCn1c(N)c(N(CC)C(=O)c2cc3c(s2)CCCCC3)c(=O)[nH]c1=O	8%	·	·	1%	2%
O=C(Nc1cccc(S(=O)(=O)N2CCCCCC2)c1)C1CC(=O)N(c2ccc3c(c2)OCCO3)C1 (centres undefined)	?	·	·	2%	16%
COCCNC(=O)CSc1nc2ccc(N3CCOCC3)cc2c(=O)n1Cc1ccc(OC)cc1	16%	14µM*	10µM*	?	?
Fc1ccccc1Cc1noc(CN(Cc2ccccn2)CC2CCCO2)n1 (centres undefined)	1%	-1%	-14%	-1%	-1%
Cc1ccc(/C=C2/Sc3ccc(C(=O)NCCN4CCOCC4)cc3NC2=O)cc1	18%	2%	-1%	5%	21µM*
CC1CCCC(NC(=O)C2COc3ccccc3O2)C1C (centres undefined)	0%	·	·	-7%	12%
CC12CCC(C(=O)N(CC(O)CN3CCCCCC3)C1=O)C2(C)C (centres undefined)	14%	2%	-12%[10 µM]	2%	7%
Cc1ccc(-n2ncc3c(NNC(=O)Cc4ccccc4)ncnc32)cc1	0%	?	13µM*	-17%	23µM*
CCCCCCCCCCCCCCCCCCNc1ccn(C2OC(COP(=O)(O)OCC3OC(n4cc(F)c(=O)[nH]c4=O)CC3O)C(O)C2O)c(=O)n1 (centres undefined)	·	·	·	21µM*	10µM*
Cc1cc(C)cc(C(=O)Nc2nnc(SCC(=O)N3CCCc4ccccc43)s2)c1	-5%	-11%	-1%	-3%	16%
COc1ccc(C2(c3ccc(OC(C)=O)cc3OC(C)=O)CC(c3ccccc3)NC(=S)N2)cc1 (centres undefined)	-22%	-4%	-44%	i[1.84 µM]	5%
CC(C)(C)[C@@H]1C=C(C(N)=O)O[C@H](OCCCCO)C1	·	·	·	-7%	-21%
COCCCNC(=S)NNC(=O)c1ccccc1Br	5%	-15%	2.5µM*	-1%	15%
O=C(CN1CCN(c2ccc(F)cc2)CC1)N1CCC(Cc2ccccc2)CC1	-13%	?	37%	8.2µM*	8.2µM*
COc1ccc(C(=O)CSc2cc(C)nc3nc(C)nn23)cc1OC	?	?	16µM*	-3%	-25%
COc1cc([N+](=O)[O-])ccc1NC(=O)Nc1ccc(C(=O)N2CCCC2)cc1	3%	-10%	-1%	-1%	-3%
O=C(/C=C/c1ccc([N+](=O)[O-])cc1)OCC(=O)N1CCOCC1	3%	·	·	1%	18µM*
